Values joined by “and” are separate entries in the source; they are usually repeats but may differ in a detail not shown here. Identical values can stand only once. Compounds without any hit were thinned out: in the full panel of roughly 83,000, 20% have a hit.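 48-hour exposure, single concentration, 96-well plates; percent growth endpoint where 0 means no net growth. Active: below 10.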 Active and inactive are the calls of the source.
The compounds below were run on OVCAR-4 ovarian (assay: NCI-60 one-dose screen, 48 h (100 = growth as untreated, 0 = no growth, -100 = all killed)). Details: 10 µM.
Description: Growth inhibition of the OVCAR-4 human tumor cell line is measured as a screen for anti-cancer activity. Cells are grown in 96 well plates and exposed to the test compound for 48 hours. Compounds are tested at a single concentration, which is 10^-5 M for most compounds. The reported endpoint is percent growth (GI% or GIPRCNT), where numbers from 0 - 100% represent growth inhibition, and numbers from -100% - 0 represent cell death. For example, a value of 40 represents 60% growth inhibition. A value of 0 means no net growth occurred over the course of the experiment. A value of -40 indicates 40% of cells at the beginning of the experiment died by the end of the experiment. A value of -100 means all cells are dead at the end of the experiment.
NCI-60 Human Tumor Cell Lines Screen was performed using the standard one-dose NCI protocol, which is described in more detail at https://dtp.cancer.gov/discovery_development/nci-60/default.htm.
Compounds with GIPRCNT values below 10 were considered active. Activity score was based on GIPRCNT using the following formula: […]
Score is 0 for GIPRCNT values of 100 or above, 50 for GIPRCNT values of 0, and 100 for GIPRCNT values of -100.
With `COc1ccc(Cl)cc1C(=O)NCCc1ccc(S(=O)(=O)NC(=O)NC2CCCCC2)cc1` the growth was 117% (inactive) and 103% (inactive).

Same assay, conditions: 10 µM unless noted
For `ClC/C=C/CSc1ncnc2nc[nH]c12`, the growth was 108% (inactive) and 99% (inactive).
In the case of `O=Nc1ccc(O)cc1`, the growth is reported as 108% (inactive) and 106% (inactive).
For `CN(C)c1ccc2nc3ccc(=[N+](C)C)cc-3sc2c1`, the growth was 8.61% (active) and -18% (active) and 10.4% (inactive).
`CC1CCCC(=O)O1` (stereo not given) was tested, and the growth was 96% (inactive) and 104% (inactive).
For `CC(C)(C)c1ccc(O)c(CNC2CCCCC2)c1`, the growth was 82.8% (inactive).
In the case of `Cc1ccc2nc3c(nc2c1)-c1cccc2cccc-3c12`, the growth is reported as 92% (inactive).
With `COc1ccc2c(=O)cc(-c3ccccc3)[nH]c2c1` the growth was 53.1% (inactive) and 36.7% (inactive).
With `Nc1ccccc1Nc1ccccc1` the growth was 93.7% (inactive) and 88.9% (inactive).
`CC(=O)c1ccccc1O` was tested, and the growth was 110% (inactive) and 107% (inactive) and 111% (inactive).
With `N/C(=N\N=C\c1ccc2c(c1)OCO2)N/N=C\c1ccc2c(c1)OCO2` the growth was 93.8% (inactive).
With `COc1cc(-c2nccc3cc4c(cc23)OCO4)cc(OC)c1OC` the growth was 79.2% (inactive) and 69% (inactive).
For `O=[N+]([O-])c1ccc(N/N=C\c2cc(Br)ccc2O)nc1`, the growth was 20.3% (inactive) and 7.71% (active).
`CC(=O)c1ccc2c(c1)N(CCCN1CCN(CCO)CC1)c1ccccc1S2` was tested, and the growth was 101% (inactive) and 49.8% (inactive).
In the case of `COC(=O)/C=C/c1cc(O)c2c(c1)C(C(=O)OC)C(c1ccc(O)c(O)c1)O2` (stereo not given), the growth is reported as 52.9% (inactive) and 43.8% (inactive).
For `CCOc1ccc2cc(-c3nn(CC4CCN(C)CC4)c4ncnc(N)c34)ccc2c1`, the growth was 91.4% (inactive) and 70.5% (inactive).
With `Cc1nnc(NC/C=C/c2ccccc2)s1` the growth was 102% (inactive) and 111% (inactive).
In the case of `CO/N=C/C=C\C(=O)N/C=C/C[C@H]1/C=C/[C@H](O)/C=C\C=C\c2cccc(O)c2C(=O)O1`, the growth is reported as 72% (inactive) and 69.4% (inactive).
In the case of `CCN(CC)CCCC(C)N(Cc1ccccc1)CC(O)c1ccc(Cl)cc1` (stereo not given), the growth is reported as 116% (inactive) and 112% (inactive).
`Oc1ccccc1C=NCC1CCC(CN=Cc2ccccc2O)CC1` (stereo not given) was tested, and the growth was 116% (inactive).
For `Cc1c(Cl)cccc1NCN1C(=O)c2ccccc2C1=O`, the growth was 108% (inactive).
`COc1ccccc1NC(=O)OCC#CCOC(=O)Nc1ccccc1OC` was tested, and the growth was 99.2% (inactive) and 94% (inactive).
In the case of `O=C(c1ccc(Cl)cc1)C(NCCO)c1ccc(Cl)cc1` (stereo not given), the growth is reported as 103% (inactive).
For `CC1=C(/C=C/C(C)=C/C=C/C(C)=C/C(=O)Nc2ccc(O)cc2)C(C)(C)CCC1`, the growth was 44.3% (inactive).
For `c1ccc(NCc2ccc3c(c2)OCO3)cc1`, the growth was 106% (inactive) and 108% (inactive).
In the case of `CNC(=O)c1cccc(-c2ccc3c(N4CCOC[C@@H]4C)nc(N4CCOC[C@@H]4C)nc3n2)c1`, the growth is reported as -17.7% (active) and -18.2% (active).
For `CCOC(=O)Nc1nc2ccccc2[nH]1`, the growth was 111% (inactive) and 83% (inactive).
In the case of `Nc1nc(SC/C=C/CCl)c2[nH]cnc2n1`, the growth is reported as 116% (inactive) and 100% (inactive).
With `CC(O)(CC(=O)CC(=O)c1ccccc1)c1ccccc1` (stereo not given) the growth was 69.9% (inactive) and 118% (inactive).
With `O=C=NC(c1ccccc1)(c1ccccc1)c1ccccc1` the growth was 115% (inactive).
For `C#CCN(C)Cc1ccccc1`, the growth was 112% (inactive) and 114% (inactive).
For `O=C(/C=C\c1ccnc2ccccc12)c1ccc([N+](=O)[O-])cc1`, the growth was 85.3% (inactive) and 63.1% (inactive).
`OCc1ccccn1` was tested, and the growth was 113% (inactive).
In the case of `CC(C)(O)Cn1cc(-c2ccc3nc(OC4CC4)ccc3c2)c2c(N)ncnc21`, the growth is reported as 96.3% (inactive) and 63.1% (inactive).
With `CCC(=O)C(CC)c1cccc(OC)c1` (stereo not given) the growth was 105% (inactive).
For `CC[N+](CC)(CC(=O)Nc1c(C)cccc1C)Cc1ccccc1`, the growth was 80.4% (inactive) and 105% (inactive).
For `O=C(O)c1cc(C(=O)O)cc([N+](=O)[O-])c1`, the growth was 108% (inactive).
With `Clc1ccc(NC(Nc2ccc(Cl)cc2)C(Cl)(Cl)Cl)cc1` the growth was 82.4% (inactive) and 118% (inactive).
In the case of `CN(C)c1ccc(C(Cc2ccc3ccccc3n2)Cc2ccc3ccccc3n2)cc1`, the growth is reported as 45.5% (inactive) and 79.8% (inactive).

Same assay, conditions: 100 µM
With `COc1ccc(Cl)cc1C(=O)NCCc1ccc(S(=O)(=O)NC(=O)NC2CCCCC2)cc1` the growth was 58.7% (inactive).

Reference: PubChem BioAssay (NCI)
